We go through 38 compounds from PubChem BioAssay (Tox21).

Values joined by “and” are separate entries in the source; they are usually repeats but may differ in a detail not shown here. Equal entries are not always repeated. Inconclusive results are not listed. Entries that show only a call come without a potency. Active and inactive are the calls of the source. Unless noted, calls follow the shape of the dose curve; as a rule, active = well fitted cell-killing curve with a large enough effect in the repeat runs; inconclusive = weak or mixed curves, or effect the other way; inactive = no such curve, though single readings can be large or run the other way.

The target of the first experiment is Thyrotropin receptor (Homo sapiens) (UniProt P16473). Kind of experiment: qHTS assay to identify small molecule antagonists of the thyroid stimulating hormone receptor (TSHR) signaling pathway (AID 1259385; calls by dose curve; also: nearly all actives have a fitted effect of over 20% in size). Conditions: TSHR-HEK293 cAMP HTRF, TSH-stimulated antagonist mode; series mostly up to 92.4 µM; activity change, negative = inhibition: at the top concentration. Put shortly: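 TSHR-HEK293 cells were plated and held 18 h at 37C/5% CO2, then given compound plus Ro20-1724 and stimulated with TSH at 1.5 ng/mL final. After 30 min at room temperature, cAMP was detected with cAMP-d2/anti-cAMP-cryptate (1 h) by fluorescence.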
Chain of Thyrotropin receptor (Homo sapiens) (P16473 whole entry, looked up): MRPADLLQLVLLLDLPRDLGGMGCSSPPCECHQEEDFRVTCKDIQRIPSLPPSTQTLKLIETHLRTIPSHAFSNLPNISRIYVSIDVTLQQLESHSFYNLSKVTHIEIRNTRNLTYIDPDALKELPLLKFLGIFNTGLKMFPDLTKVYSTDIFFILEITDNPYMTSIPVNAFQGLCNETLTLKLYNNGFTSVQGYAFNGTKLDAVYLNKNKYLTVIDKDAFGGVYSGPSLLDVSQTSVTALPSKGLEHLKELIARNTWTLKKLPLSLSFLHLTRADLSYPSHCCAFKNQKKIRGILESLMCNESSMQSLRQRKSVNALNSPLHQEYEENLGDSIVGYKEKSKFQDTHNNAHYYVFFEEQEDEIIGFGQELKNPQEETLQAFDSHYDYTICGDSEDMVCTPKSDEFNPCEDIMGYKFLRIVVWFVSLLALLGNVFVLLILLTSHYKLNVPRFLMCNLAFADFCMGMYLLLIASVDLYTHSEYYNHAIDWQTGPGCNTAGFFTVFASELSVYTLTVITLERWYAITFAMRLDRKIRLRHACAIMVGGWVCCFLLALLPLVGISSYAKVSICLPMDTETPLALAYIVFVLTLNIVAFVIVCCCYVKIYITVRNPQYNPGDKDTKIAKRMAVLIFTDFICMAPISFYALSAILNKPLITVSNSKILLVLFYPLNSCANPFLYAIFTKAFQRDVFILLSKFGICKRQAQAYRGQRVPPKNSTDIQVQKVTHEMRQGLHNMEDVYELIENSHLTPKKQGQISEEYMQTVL
On to `COP(=O)(OC)OC`, for which the compound was called inactive.

For the compound `Cc1ccc(OP(=O)(Oc2ccc(C)cc2)Oc2ccc(C)cc2)cc1`, the outcome was inactive.

As to `CCC(C)(c1ccc(O)cc1)c1ccc(O)cc1`, the call was inactive.

Turning to `O=C(O)C(F)(F)C(F)(F)C(F)(F)C(F)(F)C(F)(F)C(F)(F)C(F)(F)F`, the compound was classed as inactive.

For the compound `c1ccc(-c2cccc(-c3ccccc3)c2)cc1`, the call was inactive.

Regarding `CC(C)(OOC(C)(C)c1ccccc1)c1ccccc1`, the “activity change, negative = inhibition” value was -6.48% (inactive).

On to `CCOc1cc(Oc2ccc(C(F)(F)F)cc2Cl)ccc1[N+](=O)[O-]`, for which the “activity change, negative = inhibition” value is 0% (inactive).

On to `O=C(NC(=O)c1c(F)cccc1F)Nc1ccc(Cl)cc1`, for which the result was inactive.

On to `C#C[C@]1(O)CC[C@H]2[C@@H]3CCC4=CC(=O)CC[C@]4(C)[C@H]3CC[C@@]21C`, for which the compound was called inactive.

In the case of `CCOCN(C(=O)CCl)c1c(C)cccc1CC`, the compound was classed as inactive.

For `Nc1ccncc1`, the compound was classed as inactive.

Consider `Cc1ccccc1[N+](=O)[O-]`, for which the result was inactive.

Consider `c1cc(OCC2CO2)ccc1Cc1ccc(OCC2CO2)cc1` (stereo unspecified), for which the result was inactive.

As for `O=Cc1ccco1`, the compound was classed as inactive.

Consider `CCOc1cc(C=O)ccc1O`, for which the “activity change, negative = inhibition” value was 0.753% (inactive).

As for `Nc1ccc(Cl)c(Cl)c1`, the compound was classed as inactive.

Regarding `CCC(CC)Nc1c([N+](=O)[O-])cc(C)c(C)c1[N+](=O)[O-]`, the “activity change, negative = inhibition” value is 3.66% (inactive).

For the compound `COc1ccc(C=O)cc1`, the result was inactive.

On to `CCCCNC(=O)n1c(NC(=O)OC)nc2ccccc21`, for which the “activity change, negative = inhibition” value was -3.36% (inactive).

On to `c1ccc(NNc2ccccc2)cc1`, for which the compound was classed as inactive.

For `CC1(C)C(C=C(Cl)Cl)C1C(=O)OC(C#N)c1cccc(Oc2ccccc2)c1` (stereo unspecified), the call was inactive.

As to `CCCCCCCCC(=O)NCc1ccc(O)c(OC)c1`, the result was inactive.

`Cc1c(COC(=O)[C@@H]2[C@H](/C=C(\Cl)C(F)(F)F)C2(C)C)cccc1-c1ccccc1`: the call was inactive.

As to `CC(C)c1ccc(CO)cc1`, the “activity change, negative = inhibition” value is -0.538% (inactive).

For the compound `CCCCCCCCCCCOC(=O)c1ccccc1C(=O)OCCCCCCCCCCC`, the result was inactive.

Take `N#CC(Br)Br`: the call was inactive.

Turning to `COc1ccc(C(CN(C)C)C2(O)CCCCC2)cc1` (stereo unspecified), the compound was classed as inactive.

As to `C=CCN(CC=C)C(=O)C(Cl)Cl`, the call was inactive.

Turning to `CCOC(=O)C(C)OC(=O)c1cc(Oc2ccc(C(F)(F)F)cc2Cl)ccc1[N+](=O)[O-]` (stereo unspecified), the outcome was inactive.

With `CCCCC(CC)COC(=O)c1ccc(C(=O)OCC(CC)CCCC)c(C(=O)OCC(CC)CCCC)c1` (stereo unspecified), the compound was called inactive.

On to `c1ccc(P(c2ccccc2)c2ccccc2)cc1`, for which the outcome was inactive.

For `Oc1c(Cl)c(Cl)c(Cl)c(Cl)c1Cl`, the result was inactive.

In the case of `Oc1cc(Cl)c(Cl)cc1Cl`, the compound was classed as inactive.

For `NNC(=S)NN`, the compound was called inactive.

`O=P(O)(O)CCCl`: the compound was classed as inactive.

As for `Nc1ccc(-c2ccccc2)cc1`, the call was inactive.

In the case of `N#Cc1cc(Br)c(O)c(Br)c1`, the “activity change, negative = inhibition” value was -0.111% (inactive).

As for `Cc1ccc2c(c1N)C(=O)c1ccccc1C2=O`, the call was inactive.

Test system in a further experiment: not listed separately
Kind of experiment: qHTS assay to identify small molecule agonists of the estrogen receptor alpha (ER-alpha) signaling pathway in the presence of an antagonist - cell viability counter screen (AID 1259386).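 Also: cells exposed to compounds for 22 h at 37 °C before the viability read; nearly all actives have a fitted effect of over 30% in size.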 Also: potency is read from the fitted curve at half-maximal effect. The conditions noted are these: VM7Luc4E2 viability, CellTiter-Fluor fluorescence, 22 h; series mostly up to 92.4 µM; activity change, negative = cytotoxicity: at the top concentration. In a few lines: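 Cytotoxicity was measured in parallel with the ERE-luciferase agonist screen, in the same wells. The cells were VM7Luc4E2, which endogenously express ER-alpha, and treatment was with compounds plus 10.0nM ICI-182,780 for 22hr.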
On the technique in general: qHTS replaces the single test concentration by a dilution series.
In the case of `COP(=O)(OC)OC`, the Potency result was “inactive”.

In the case of `Cc1ccc(OP(=O)(Oc2ccc(C)cc2)Oc2ccc(C)cc2)cc1`, the Potency entry is “inactive”.

As to `CCC(C)(c1ccc(O)cc1)c1ccc(O)cc1`, the Potency entry was “inactive”.

With `O=C(O)C(F)(F)C(F)(F)C(F)(F)C(F)(F)C(F)(F)C(F)(F)C(F)(F)F`, the Potency entry was “inactive”.

As for `c1ccc(-c2cccc(-c3ccccc3)c2)cc1`, the Potency entry is “inactive”.

For the compound `CC(C)(OOC(C)(C)c1ccccc1)c1ccccc1`, the Potency result was “inactive”.

As to `CCOc1cc(Oc2ccc(C(F)(F)F)cc2Cl)ccc1[N+](=O)[O-]`, the Potency entry was “inactive”.

`O=C(NC(=O)c1c(F)cccc1F)Nc1ccc(Cl)cc1`: the Potency entry is “inactive”.

Consider `C#C[C@]1(O)CC[C@H]2[C@@H]3CCC4=CC(=O)CC[C@]4(C)[C@H]3CC[C@@]21C`, for which the Potency entry is “inactive”.

Consider `CCOCN(C(=O)CCl)c1c(C)cccc1CC`, for which the Potency result was “inactive”.

In the case of `Nc1ccncc1`, the Potency entry is “inactive”.

As to `Cc1ccccc1[N+](=O)[O-]`, the Potency result is “inactive”.

On to `c1cc(OCC2CO2)ccc1Cc1ccc(OCC2CO2)cc1` (stereo unspecified), for which the Potency result is “inactive”.

In the case of `O=Cc1ccco1`, the Potency entry is “inactive”.

With `CCOc1cc(C=O)ccc1O`, the Potency entry is “inactive”.

Consider `Nc1ccc(Cl)c(Cl)c1`, for which the Potency entry is “inactive”.

As for `CCC(CC)Nc1c([N+](=O)[O-])cc(C)c(C)c1[N+](=O)[O-]`, the Potency result was “inactive”.

For `COc1ccc(C=O)cc1`, the Potency result is “inactive”.

`CCCCNC(=O)n1c(NC(=O)OC)nc2ccccc21`: the “activity change, negative = cytotoxicity” value is 2.37% (inactive).

Turning to `c1ccc(NNc2ccccc2)cc1`, the Potency result was “inactive”.

`CC1(C)C(C=C(Cl)Cl)C1C(=O)OC(C#N)c1cccc(Oc2ccccc2)c1` (stereo unspecified): the Potency entry was “inactive”.

Regarding `CCCCCCCCC(=O)NCc1ccc(O)c(OC)c1`, the Potency result was “inactive”.

In the case of `Cc1c(COC(=O)[C@@H]2[C@H](/C=C(\Cl)C(F)(F)F)C2(C)C)cccc1-c1ccccc1`, the Potency entry is “inactive”.

As for `CC(C)c1ccc(CO)cc1`, the Potency entry is “inactive”.

As to `CCCCCCCCCCCOC(=O)c1ccccc1C(=O)OCCCCCCCCCCC`, the Potency result is “inactive”.

Turning to `N#CC(Br)Br`, the Potency result is “inactive”.

As to `COc1ccc(C(CN(C)C)C2(O)CCCCC2)cc1` (stereo unspecified), the Potency entry is “inactive”.

Take `C=CCN(CC=C)C(=O)C(Cl)Cl`: the Potency entry is “inactive”.

For `CCOC(=O)C(C)OC(=O)c1cc(Oc2ccc(C(F)(F)F)cc2Cl)ccc1[N+](=O)[O-]` (stereo unspecified), the Potency result is “inactive”.

Turning to `CCCCC(CC)COC(=O)c1ccc(C(=O)OCC(CC)CCCC)c(C(=O)OCC(CC)CCCC)c1` (stereo unspecified), the Potency result was “inactive”.

Regarding `c1ccc(P(c2ccccc2)c2ccccc2)cc1`, the Potency entry is “inactive”.

Consider `Oc1c(Cl)c(Cl)c(Cl)c(Cl)c1Cl`, for which the Potency entry is “inactive”.

In the case of `Oc1cc(Cl)c(Cl)cc1Cl`, the Potency result was “inactive”.

With `NNC(=S)NN`, the Potency result is “inactive”.

As for `O=P(O)(O)CCCl`, the Potency result was “inactive”.

With `Nc1ccc(-c2ccccc2)cc1`, the Potency result was “inactive”.

For the compound `N#Cc1cc(Br)c(O)c(Br)c1`, the Potency result is “inactive”.

In the case of `Cc1ccc2c(c1N)C(=O)c1ccccc1C2=O`, the Potency is 27 µM (active) and 27.3 µM (active).
